The values below come from PubChem BioAssay AID2732 (Emory University Molecular Libraries Screening Center, 2010).

By inhibition is commonly meant the drop in the measured response relative to a control, in per cent.

Out of some 220,000 compounds screened, about 8,200 (3.7%) were called active. The list comes from a sample in which actives are over-represented; it also holds similar structures and randomly drawn compounds. Unmarked numbers belong to inactive results.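 The calls were made as follows: active = compounds that reduced the stress-induced luciferase reporter signal by more than about 70% of percent inhibition (limit read from the data); inactive = the rest.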

The nature of the test: blockers of ER-stress CHOP reporter expression – cell-based, unfolded protein response, luciferase reporter, primary screen (AID 2732).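 Also: 0% = tunicamycin plus vehicle and 100% = wells without tunicamycin.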 Particulars: CHO-K1 CHOP-promoter luciferase, tunicamycin-induced, 15-18 h; at 10 µM; hits give high values.
Regarding `O=C(O)CC1=C(Nc2ccccc2)C(=O)N(c2ccccc2)C1c1ccc(Cl)cc1` (stereo unspecified), the inhibition is 8.1%. As for `O=S(=O)(c1ccc2c(c1)OCCO2)N1CCc2ccccc21`, the inhibition is 32.4%.

`FC(F)(F)c1cccc(NC(=S)Nc2cccc(Cl)c2)c1`: the inhibition was 87.2% (active). The figure for `CCN(CC)c1ccc(/C=N/NC(=O)c2cnccn2)c(O)c1` is 47.2%; for `Cc1onc(-c2ccc(Cl)cc2)c1-c1ccnn1S(=O)(=O)c1ccc(Cl)cc1` it is 57.9%. As for `Cc1cc(NC(=O)CSc2nc(C(C)C)nc3sc4c(c23)CCC(C)C4)no1` (stereo unspecified), the inhibition was 78.5% (active). As to `O=S(=O)(Cc1noc(-c2ccc(OC(F)(F)F)cc2)n1)c1ccc(F)cc1`, the inhibition was -5.94%. As for `CCc1ccc(NC(=O)CS(=O)CC(=O)NCCCc2ccccc2)cc1` (stereo unspecified), the inhibition is 75.9% (active). For the compound `Cc1ccc(-c2cn3cc([N+](=O)[O-])ccc3n2)cc1`, the inhibition was 54.5%. For `COC(=O)C(NC(=O)c1ccc(OC)cc1)(Nc1ncc(S(=O)(=O)c2ccc([N+](=O)[O-])cc2)s1)C(F)(F)F` (stereo unspecified), the inhibition is -14.3%.

Consider `CCOC(=O)C1=C(C)NC(C)=C(C(=O)OCC)C1c1ccccn1`, for which the inhibition is -2.49%.

`CC(C)(C)C(=O)c1cnc(Nc2ccccc2)s1`: the inhibition was 4%. As for `CN(C)S(=O)(=O)c1ccc(Cl)c(NC(=O)COC(=O)CC(NC(N)=O)c2ccc(Cl)cc2)c1` (stereo unspecified), the inhibition was -8.1%. As for `COc1ccc(-c2noc(-c3ccc(C)cc3)n2)cc1`, the inhibition is 20.8%. Take `Cc1nc(/N=C(\N)NC(=O)NC2CCCCC2)nc2ccccc12`: the inhibition was 33.5%. The same measure for `CCN(CC)S(=O)(=O)c1cc([N+](=O)[O-])ccc1NNC(=O)Nc1ccccc1`: 94.6% (active); for `CCOC(=O)c1ccc2c(c1)nc(C)n2CC`: 3.33%.

`CCCn1c(C)cc(/C=C(\C#N)C(=O)OCC(=O)Nc2cc(OC)c(OC)c(OC)c2)c1C`: the inhibition is 9.36%.

As to `O=C(NNc1ccccc1Cl)C(O)(c1cccc(C(F)(F)F)c1)c1cccc(C(F)(F)F)c1`, the inhibition is 100% (active).

In the case of `Oc1ccc(N=Cc2sc3ccccc3c2Cl)cc1`, the inhibition is 81.8% (active). Turning to `CCOc1cc2[nH]c(=S)n(Cc3ccc(C(=O)NCCOC)cc3)c(=O)c2cc1OCC`, the inhibition was 9.91%.

Regarding `Cc1ccc(Nc2nc(N)nc(CSc3nnc(C)s3)n2)cc1`, the inhibition was -43.6%. The same measure for `Cc1ccc2[nH]c(=O)c(-c3nc4c(C)cccn4c3NCc3ccco3)cc2c1`: 95.7% (active). For the compound `NC(=O)C1=CN(C2OC(COP(=O)(O)OP(=O)(O)OC[C@H]3O[C@@H](n4cnc5c(N)ncnc54)C(OP(=O)(O)O)[C@H]3O)C(O)C2O)C=CC1` (stereo partly specified), the inhibition was -6.4%. The figure for `COCCN(CCOC)S(=O)(=O)c1ccc(/C(O)=C(\C#N)c2nc3ccccc3[nH]2)cc1` is 1.37%; for `Cc1csc(NC(=S)Nc2cccc(Cl)c2)n1` it is -212%; for `O=c1cc(CCl)nc2scc(-c3ccccc3)n12` it is -35.4%. As for `CCN1CCN(Cc2nc3c(c(=O)n(C)c(=O)n3C)n2CC(=O)c2ccccc2)CC1`, the inhibition is 6.1%. Turning to `CCOC(=O)c1c(NC(=O)CSc2nnc(Cc3csc(N)n3)n2C)sc(C)c1C`, the inhibition was 4.17%. The same measure for `CCNC(=S)N1CCN(CCN=CC2=C(O)CC(C)(C)CC2=O)CC1`: 13%; for `CCOC(=O)c1sc(C)c2c1NC(C)(c1cccc3ccccc13)NC2=O` (stereo unspecified): 74.8% (active); for `NC(=O)C1(C(N)=O)OC1c1ccc(Cl)cc1Cl` (stereo unspecified): -9.68%.

Regarding `Cc1ccc(C2=Nc3c(ccc4ccccc34)C(c3ccncc3)=NN2)cc1`, the inhibition was 64.5%. The figure for `CC12C(=O)N(c3ccccc3)C(=O)C1C(c1ccccc1)N1CCCN12` (stereo unspecified) is 7.95%; for `CCOC(=O)CNC(=O)CSc1nc2cccnc2n1CC` it is 5.31%; for `COc1ccc(CCNC(=O)CSc2nc(C)nc3c2oc2ccccc23)cc1OC` it is 5.77%. For `CCOC(=O)c1nnn2c3ccccc3c(=O)n(C)c12`, the inhibition was 8.91%.

Take `NS(=O)(=O)c1cccnc1Nc1cccc(Cl)c1`: the inhibition is 5.4%. The same measure for `COc1ccc(Nc2cc(=O)n(-c3ccccc3)c3c2c(=O)n(C)c(=O)n3C)cc1`: 7.22%; for `CCOC(=O)N1CCN(C(=O)C2CCN(Cc3ccc(OC)cc3OC)CC2)CC1`: 18.3%; for `CCOC(=O)C1=C(CN2CCc3ccccc32)NC(=O)NC1c1cccc([N+](=O)[O-])c1` (stereo unspecified): 60.9%. On to `C/C(=N\NC(=S)Nc1ccc(C)cc1)c1cc2ccccc2o1`, for which the inhibition was -20.3%. The same measure for `CN(CC(=O)Nc1ccccc1[N+](=O)[O-])Cc1ccc(Br)cc1`: 5.7%. For the compound `O=C(/C=C/c1ccc(F)cc1)Nc1cccc(S(=O)(=O)Nc2cccc(C(F)(F)F)c2)c1`, the inhibition is 103% (active). As for `CN=C1C=C/C(=N/N=c2\ccn(O)cc2C)C=C1C`, the inhibition was -15.3%. For the compound `C=CCNC(=S)NNC(=O)c1cc(Cl)ccc1OC`, the inhibition was -7.01%. In the case of `O=C(c1ccc(CN2CCOCC2)cc1)N1CCN(c2ccccc2F)CC1`, the inhibition was -5.7%.

Take `N#Cc1ccc(Oc2ccc(C(F)(F)F)cc2NC(=O)c2ccc(F)cc2)cc1`: the inhibition is 6.42%. Take `Cc1cccc(S(=O)(=O)CC(=O)Nc2nc(-c3ccccc3)cs2)c1`: the inhibition is -8.42%. Take `O=c1[nH]nc(SCCS(=O)(=O)c2ccc(F)cc2)n1-c1ccccc1C(F)(F)F`: the inhibition was 10.5%.

On to `O=C(CSc1nnnn1-c1ccc(O)cc1)c1ccc(F)cc1`, for which the inhibition is 17%. Consider `CSCC[C@H](NC(=O)NC1CCCC1)C(=O)O`, for which the inhibition was -0.23%. As to `C=C(C)C(=O)Nc1cccc(C2=NOC3(C2)C[C@H](C(N)=O)N(C(=O)C(c2ccccc2)c2ccccc2)C3)c1` (stereo partly specified), the inhibition is -8.97%. For `CCOC(=O)c1ccc(N2C(=O)CC(N(C)Cc3ccccc3)C2=O)cc1` (stereo unspecified), the inhibition was 40.7%. As for `O=c1oc(-c2ccccc2NS(=O)(=O)c2ccc(Cl)cc2)nc2ccccc12`, the inhibition was 21%. In the case of `O=C(CC(NC(=O)c1ccccc1)c1ccccc1)Nc1ccc(F)c(F)c1` (stereo unspecified), the inhibition is 105% (active). The figure for `O=C(NC1CCCCC1)c1cc(C2CC2)on1` is 1.58%; for `Cc1ccc(C(=O)NC(=S)Nc2ccc3[nH]c(=O)[nH]c3c2)cc1C` it is 1.63%; for `O=C(NCCc1ccccn1)c1cccnc1Oc1ccc(Cl)cc1` it is 18.1%.

For `COc1cc(/C=C(\C#N)c2nc3c(s2)CC(C)CC3)ccc1O` (stereo unspecified), the inhibition was 93.6% (active). For `COc1ccc(C(=O)N/N=C2\CCS(=O)(=O)c3ccc(F)cc32)cc1OC`, the inhibition is -0.83%. For `Cc1ccc(Cn2c(SCC(=O)N/N=C/c3ccccc3OCC(=O)O)nc3ccccc32)cc1`, the inhibition was 19.7%. On to `Cc1ccc(SCCC(=O)OCC(=O)Nc2ncc(Cl)cc2Cl)cc1`, for which the inhibition was 82% (active). The same measure for `COc1cccc(CN(C)CC(=O)Nc2sc3c(c2C#N)CCC3)c1`: 3.74%; for `c1ccc(C2c3[nH]c4ccccc4c3CCN2Cc2cccn2-c2cccnc2)nc1` (stereo unspecified): -19.1%. Consider `O=C(CNC(=O)c1cc(=O)[nH]c2ccccc12)Nc1ccc(F)c(F)c1`, for which the inhibition is -18.5%. The same measure for `Cc1ccc(-c2csc(NC(=O)c3cccs3)n2)cc1`: 78.4% (active); for `CCCCCC(=O)NC(=S)NNC(=O)c1ccc([N+](=O)[O-])cc1`: 26.4%.

`O=C(NCc1cc(C(F)(F)F)cc(C(F)(F)F)c1)C1CC(c2cccc(F)c2)=NO1` (stereo unspecified): the inhibition is 20.1%. With `CNc1ccc([N+](=O)[O-])cc1C(=O)O`, the inhibition is -14.2%.

On to `CC(/C=C/c1ccccc1)=N\NC(=O)C1CC1(C)c1ccccc1` (stereo unspecified), for which the inhibition is 43.4%. The same measure for `CC(=O)Nc1cccc([N+](=O)[O-])c1`: 13.9%. For `N#CNC1=NCN(CCc2ccccc2)CN1`, the inhibition was -32.6%. Consider `Cc1ccc(/C=N/NC(=S)Nc2cccc(S(=O)(=O)N(C)C)c2)o1`, for which the inhibition was 36%.

Consider `Cn1c(S(=O)(=O)O)nc2ccccc21`, for which the inhibition was 10.4%. On to `c1ccc(CC2CCN(c3nc4ccccc4n4cnnc34)CC2)cc1`, for which the inhibition was 76.1% (active). Take `CCOc1ccc(-c2nc(N)ncc2-c2ccccc2OC)c(O)c1`: the inhibition is 16.1%. The same measure for `CCOc1ccc(Nc2nc(Cl)nc(N3CCN(c4ccc(OC)cc4)CC3)n2)cc1`: 72.4% (active). For `N=C(N)SCc1cccc2ccccc12`, the inhibition is 35.6%. In the case of `Cc1cc(N)n(-c2ccc(S(=O)(=O)N3CCCC3)cc2[N+](=O)[O-])n1`, the inhibition is 7.68%. The figure for `COc1cc(C(=O)OC(C)C(=O)NCC2CCCCC2)cc(NC(=O)c2ccco2)c1OC` (stereo unspecified) is 101% (active).

For the compound `CCCCCC(=O)Nc1ccc(C(=O)N/N=C/c2ccc([N+](=O)[O-])cc2)cc1`, the inhibition is 73.8% (active). Consider `Cc1ccc(S(=O)(=O)NNC(=O)Nc2cccc3ccccc23)cc1`, for which the inhibition is 36.5%. Regarding `CCc1c(C)nc(N2CCN(Cc3ccccc3)CC2)[nH]c1=O`, the inhibition was 80% (active). `CC(=O)c1cc(NC(=O)c2ccccc2)c(=O)oc1/C=C/N(C)C`: the inhibition was 11.8%. On to `O=S(=O)(c1ccccc1)c1nc(-c2ccccc2F)oc1NCc1cccnc1`, for which the inhibition was 4.16%.

For `CC(C)=CCc1c(O)c(CC=C(C)C)c2occ(-c3ccc(O)cc3)c(=O)c2c1O`, the inhibition is 104% (active).

Take `COc1ccc(OCC(=O)Nc2nnc(-c3ccco3)s2)cc1`: the inhibition is 28.2%. With `O=C(O)C(F)(F)C(NCc1ccccc1)c1ccccc1` (stereo unspecified), the inhibition is -11.7%. Consider `COc1ccc2nc(/N=C(\N)NC(=O)Nc3ccccc3)nc(C)c2c1`, for which the inhibition is 29.8%. For the compound `COCCN1C2=C(COC(C)(C)C2)C(=S)NC1c1ccccc1` (stereo unspecified), the inhibition was 12.9%. The same measure for `Cc1ccc(N2C(=O)CN=C2Nc2nc(C)cc(C)n2)cc1`: 17%; for `CCCCCCCC(=O)NC(Nc1ccccc1OC)C(Cl)(Cl)Cl` (stereo unspecified): 87.9% (active). The same measure for `COc1cccc(-c2nc3cc(C)ccc3o2)c1`: 61.7%. With `Cc1cc(C(=O)Cn2cnc3cc([N+](=O)[O-])ccc3c2=O)c(C)n1CC1CCCO1` (stereo unspecified), the inhibition is -28%. `CC1(C)CC(CNCCC(c2ccc(F)cc2)c2ccco2)CCO1` (stereo unspecified): the inhibition is 10.6%. Turning to `CNC(=S)NNC(=O)c1ccc(N(C)C)cc1`, the inhibition was -5.96%. Turning to `O=C(CNS(=O)(=O)c1cccc(C(F)(F)F)c1)Nc1ccccc1F`, the inhibition was -2.12%. Turning to `CCN(CC)S(=O)(=O)c1ccc2nc(COC(=O)c3n[nH]c4ccccc34)[nH]c2c1`, the inhibition is 104% (active). As for `COc1cc(/C=C2/C(=O)ON=C2C)ccc1OCc1ccccc1F`, the inhibition was -26.4%. As for `Cc1ccc(/C=N/NC(=S)NC2CCCCC2)o1`, the inhibition is 2.92%.
